{"source": "the supplement of paper PMC8728848", "binders": {"B1": {"name": "ArathEULS3 TAP (Arabidopsis thaliana) (protein)", "chain": "IDENLYFQGGSMDEKTTGWRGGHVVEGLAGELEQLRARLEHHPQGQREPGGGGSLEITSLYKKAGFMEHHHQHHRHHQRDDGEDDRQSFGVPPPHVDAPPQPHGLYQSQPHFDPYAPTPQAPAPYRSETQFEPHAPPPYRSEPYFETPAPPPSFGHVSHVGHQSPNESYPPEHHRYGGYQQPSNSLLESHGDHSGVTHVAHHSSNQPQSSSGVYHKPDENRLPDNLAGLAGRATVKVYSKAEPNYNLTIRDGKVILAPADPSDEAQHWYKDEKYSTKVKDADGHPCFALVNKATGEAMKHSVGATHPVHLIRYVPDKLDESVLWTESKDFGDGYRTIRMVNNTRLNVDAYHGDSKSGGVRDGTTIVLWDWNKGDNQLWKIFPF"}}, "assay_in_all_cases": "glycan array binding signal (z-score within array); higher = stronger binding", "conditions_in_all_cases": "glycan notation: IUPAC condensed, linker removed", "key": {"Fuc(a1-2)Gal(b1-3)GlcNAc": {"molecular_target": "Fuc(a1-2)Gal(b1-3)GlcNAc", "outline": "(§1)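 The binding signal is a Z-score computed within each array. Data were drawn from 3228 arrays in the Consortium for Functional Glycomics database, restricted to those with a known protein sequence. Scores were averaged over arrays of the same protein sequence at different concentrations or buffers, and over linkers, and negative values can be taken as non-binding.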"}, "[1]": {"molecular_target": "Fuc(a1-2)Gal(b1-3)GlcNAc(b1-3)Gal(b1-4)Glc", "outline": "as §1"}, "[2]": {"molecular_target": "Fuc(a1-2)Gal(b1-4)GlcNAc(b1-3)Gal(b1-4)GlcNAc(b1-2)Man(a1-3)[Fuc(a1-2)Gal(b1-4)GlcNAc(b1-3)Gal(b1-4)GlcNAc(b1-2)Man(a1-6)]Man(b1-4)GlcNAc(b1-4)GlcNAc", "outline": "as §1"}, "[3]": {"molecular_target": "Fuc(a1-2)Gal(b1-4)[Fuc(a1-3)]GlcNAc(b1-2)Man(a1-3)[Fuc(a1-2)Gal(b1-4)[Fuc(a1-3)]GlcNAc(b1-2)Man(a1-6)]Man(b1-4)GlcNAc(b1-4)[Fuc(a1-6)]GlcNAc", "outline": "as §1"}, "[4]": {"molecular_target": "Fuc(a1-2)Gal(b1-4)[Fuc(a1-3)]GlcNAc(b1-3)Gal(b1-4)[Fuc(a1-3)]GlcNAc", "outline": "as §1"}, "[5]": {"molecular_target": "Fuc(a1-2)Gal(b1-4)[Fuc(a1-3)]GlcNAc(b1-3)GalNAc", "outline": "as §1"}, "[6]": {"molecular_target": "Fuc(a1-2)Gal6S(b1-3)GlcNAc6S", "outline": "as §1"}, "Fuc(a1-2)Gal6S(b1-4)Glc": {"molecular_target": "Fuc(a1-2)Gal6S(b1-4)Glc", "outline": "as §1"}, "[7]": {"molecular_target": "Fuc(a1-2)[Gal(a1-3)]Gal(b1-4)GlcNAc(b1-2)Man(a1-3)[Fuc(a1-2)[Gal(a1-3)]Gal(b1-4)GlcNAc(b1-2)Man(a1-6)]Man(b1-4)GlcNAc(b1-4)GlcNAc", "outline": "as §1"}, "[8]": {"molecular_target": "Fuc(a1-2)[GalNAc(a1-3)]Gal(b1-4)GlcNAc(b1-2)Man", "outline": "as §1"}, "[9]": {"molecular_target": "Fuc(a1-3)[Gal(b1-4)]GlcNAc(b1-2)Man(a1-3)[Fuc(a1-3)[Gal(b1-4)]GlcNAc(b1-2)Man(a1-6)]Man(b1-4)GlcNAc(b1-4)GlcNAc", "outline": "as §1"}, "[10]": {"molecular_target": "Fuc(a1-3)[Gal(b1-4)]GlcNAc6S", "outline": "as §1"}, "[11]": {"molecular_target": "Fuc(a1-3)[Gal3S(b1-4)]GlcNAc6S", "outline": "as §1"}, "Gal(a1-3)Gal": {"molecular_target": "Gal(a1-3)Gal", "outline": "as §1"}, "[12]": {"molecular_target": "Gal(a1-3)Gal(b1-3)GlcNAc(b1-3)GalNAc", "outline": "as §1"}, "Gal(a1-3)GalNAc": {"molecular_target": "Gal(a1-3)GalNAc", "outline": "as §1"}, "[13]": {"molecular_target": "Gal(a1-3)[Gal(a1-4)]Gal(b1-4)GlcNAc", "outline": "as §1"}, "[14]": {"molecular_target": "Gal(b1-3)GalNAc(b1-3)Gal(a1-4)Gal(b1-4)Glc", "outline": "as §1"}, "[15]": {"molecular_target": "Gal(b1-3)GlcNAc(a1-6)Gal(b1-4)GlcNAc", "outline": "as §1"}, "[16]": {"molecular_target": "Gal(b1-3)[Fuc(a1-4)]GlcNAc(b1-3)Gal(b1-3)[Fuc(a1-4)]GlcNAc", "outline": "as §1"}, "[17]": {"molecular_target": "Gal(b1-4)GlcNAc(b1-2)[Gal(b1-4)GlcNAc(b1-6)]Man(a1-6)[Gal(b1-4)GlcNAc(b1-2)Man(a1-3)]Man(b1-4)GlcNAc(b1-4)[Fuc(a1-6)]GlcNAc", "outline": "as §1"}, "[18]": {"molecular_target": "Gal(b1-4)GlcNAc(b1-3)Gal(b1-3)GlcNAc", "outline": "as §1"}, "[19]": {"molecular_target": "Gal(b1-4)GlcNAc(b1-3)Gal(b1-4)Glc", "outline": "as §1"}, "[20]": {"molecular_target": "Gal(b1-4)GlcNAc(b1-3)Gal(b1-4)GlcNAc(b1-3)Gal(b1-4)GlcNAc", "outline": "as §1"}, "[21]": {"molecular_target": "Gal(b1-4)GlcNAc(b1-6)Gal(b1-4)GlcNAc", "outline": "as §1"}, "[22]": {"molecular_target": "Gal(b1-4)GlcNAc(b1-6)GalNAc", "outline": "as §1"}, "Gal3S(b1-3)GlcNAc": {"molecular_target": "Gal3S(b1-3)GlcNAc", "outline": "as §1"}, "Gal3S(b1-4)Glc": {"molecular_target": "Gal3S(b1-4)Glc", "outline": "as §1"}, "Gal3S4S(b1-4)GlcNAc": {"molecular_target": "Gal3S4S(b1-4)GlcNAc", "outline": "as §1"}, "Gal4S(b1-4)GlcNAc": {"molecular_target": "Gal4S(b1-4)GlcNAc", "outline": "as §1"}, "GlcA(b1-3)GlcNAc": {"molecular_target": "GlcA(b1-3)GlcNAc", "outline": "as §1"}, "[23]": {"molecular_target": "GlcNAc(a1-4)Gal(b1-4)GlcNAc(b1-3)Gal(b1-4)GlcNAc(b1-3)Gal(b1-4)GlcNAc", "outline": "as §1"}, "[24]": {"molecular_target": "GlcNAc(b1-2)Man(a1-3)[GlcNAc(b1-2)Man(a1-6)]Man(b1-4)GlcNAc(b1-4)[Fuc(a1-6)]GlcNAc", "outline": "as §1"}, "[25]": {"molecular_target": "GlcNAc(b1-2)[GlcNAc(b1-4)]Man(a1-3)[GlcNAc(b1-4)][GlcNAc(b1-2)[GlcNAc(b1-6)]Man(a1-6)]Man(b1-4)GlcNAc(b1-4)[Fuc(a1-6)]GlcNAc", "outline": "as §1"}, "[26]": {"molecular_target": "GlcNAc(b1-3)Gal(b1-4)GlcNAc", "outline": "as §1"}, "[27]": {"molecular_target": "GlcNAc(b1-3)Gal(b1-4)GlcNAc(b1-2)Man(a1-3)[GlcNAc(b1-3)Gal(b1-4)GlcNAc(b1-2)Man(a1-6)]Man(b1-4)GlcNAc(b1-4)GlcNAc", "outline": "as §1"}}, "note": "About 410 targets per protein were measured; listed, in parts, are those with the strongest signals and a random draw of the rest."}
{"binder": "B1", "values": [{"measurement": "glycan array binding signal (z-score)", "setting": "Fuc(a1-2)Gal(b1-3)GlcNAc", "value": 0.613}, {"measurement": "glycan array binding signal (z-score)", "setting": "[1]", "value": -0.174}, {"measurement": "glycan array binding signal (z-score)", "setting": "[2]", "value": 2.35}, {"measurement": "glycan array binding signal (z-score)", "setting": "[3]", "value": 1.46}, {"measurement": "glycan array binding signal (z-score)", "setting": "[4]", "value": 0.109}, {"measurement": "glycan array binding signal (z-score)", "setting": "[5]", "value": -0.688}, {"measurement": "glycan array binding signal (z-score)", "setting": "[6]", "value": -0.204}, {"measurement": "glycan array binding signal (z-score)", "setting": "Fuc(a1-2)Gal6S(b1-4)Glc", "value": 1.85}, {"measurement": "glycan array binding signal (z-score)", "setting": "[7]", "value": -0.837}, {"measurement": "glycan array binding signal (z-score)", "setting": "[8]", "value": 0.256}, {"measurement": "glycan array binding signal (z-score)", "setting": "[9]", "value": -0.853}, {"measurement": "glycan array binding signal (z-score)", "setting": "[10]", "value": 2.6}, {"measurement": "glycan array binding signal (z-score)", "setting": "[11]", "value": 0.828}, {"measurement": "glycan array binding signal (z-score)", "setting": "Gal(a1-3)Gal", "value": 3.3}, {"measurement": "glycan array binding signal (z-score)", "setting": "[12]", "value": 0.549}, {"measurement": "glycan array binding signal (z-score)", "setting": "Gal(a1-3)GalNAc", "value": -0.474}, {"measurement": "glycan array binding signal (z-score)", "setting": "[13]", "value": 2.15}, {"measurement": "glycan array binding signal (z-score)", "setting": "[14]", "value": 0.136}, {"measurement": "glycan array binding signal (z-score)", "setting": "[15]", "value": -0.499}, {"measurement": "glycan array binding signal (z-score)", "setting": "[16]", "value": -0.335}, {"measurement": "glycan array binding signal (z-score)", "setting": "[17]", "value": 0.941}, {"measurement": "glycan array binding signal (z-score)", "setting": "[18]", "value": -0.688}, {"measurement": "glycan array binding signal (z-score)", "setting": "[19]", "value": -0.967}, {"measurement": "glycan array binding signal (z-score)", "setting": "[20]", "value": 0.391}, {"measurement": "glycan array binding signal (z-score)", "setting": "[21]", "value": 1.18}, {"measurement": "glycan array binding signal (z-score)", "setting": "[22]", "value": 1.1}, {"measurement": "glycan array binding signal (z-score)", "setting": "Gal3S(b1-3)GlcNAc", "value": -0.162}, {"measurement": "glycan array binding signal (z-score)", "setting": "Gal3S(b1-4)Glc", "value": 0.159}, {"measurement": "glycan array binding signal (z-score)", "setting": "Gal3S4S(b1-4)GlcNAc", "value": 4.33}, {"measurement": "glycan array binding signal (z-score)", "setting": "Gal4S(b1-4)GlcNAc", "value": 0.737}, {"measurement": "glycan array binding signal (z-score)", "setting": "GlcA(b1-3)GlcNAc", "value": -0.1}, {"measurement": "glycan array binding signal (z-score)", "setting": "[23]", "value": 0.236}, {"measurement": "glycan array binding signal (z-score)", "setting": "[24]", "value": -0.928}, {"measurement": "glycan array binding signal (z-score)", "setting": "[25]", "value": -0.659}, {"measurement": "glycan array binding signal (z-score)", "setting": "[26]", "value": -0.59}, {"measurement": "glycan array binding signal (z-score)", "setting": "[27]", "value": -0.107}]}
